Active and inactive are the calls of the source. How the source made its calls: active means hit-call score of the fitted dose curve at least 0.9, where 1 is the maximum; inactive means score below 0.9.
read-out: succinate dehydrogenase complex iron sulfur subunit B (SDHB), SDHB (gene 6390); assay: LTEA_HepaRG_SDHB: Life Technologies and Expression Analysis (LTEA) Assay for succinate dehydrogenase complex iron sulfur subunit B (SDHB) using HepaRG (AID 2283528); settings: mRNA level, 48 h; actives raise or lower the signal
Description: LTEA_HepaRG is a cell based, multiplexed-readout assay that uses HepaRG, a human liver cell line, with measurements taken at 48 hours after chemical dosing on a 96-well plate.LTEA_HepaRG_SDHB is one of 102 assay component(s) measured in the LTEA HepaRG cell culture assay. It is a marker of Cell proliferation, survival, death.Data from the assay component LTEA_HepaRG_SDHB was analyzed into 1 endpoint. This assay endpoint, LTEA_HepaRG_SDHB, was analyzed with bidirectional fitting relative to DMSO as the negative control and baseline of activity. Using a type of inducible reporter, measures of mRNA induction for gain or loss-of-signal activity can be used to understand regulation of transcription factor activity. To generalize the intended target to other relatable targets, this assay endpoint is annotated to the oxidoreductase intended target family, where the subfamily is ubiquinone.
A total of 1060 chemcials from the ToxCast library were tested in eight-point concentration-response experiments. Cell culture and cytotoxicity assays were conducted at Thermo Fisher Scientific's Custom Services facility (Madison, WI). A single lot of human HepaRG cells (Thermo Fisher Scientific, Frederick, MD) was used for the cell culture experiments. 96-well format collagen type I coated plates of human HepaRG cells were prepared using established methods. Briefly, cryopreserved HepaRG cells were thawed, plated at a density of approximately 100,000 cells/well in HepaRG Thaw, Plate, and General Purpose media (HPRG770, Thermo Fisher Scientific), and incubated for 48 hours. 0.5% DMSO was selected as vehicle control to balance the requisite need of DMSO in HepaRG cultures to maintain differentiation (for example, baseline metabolism, proportions of hepatocytes vs. cholangiocytes), while enabling further hepatic receptor pathway activation (for example, PXR and CAR) in response to chemical exposure. 48 hours after plating, the culture medium was replaced with HepaRG Serum-Free Incudtion Media. Cells were exposed to each test chemical in duplicate and maintained in CO2 incubators for another 48 hours. Chemical plates were thawed to room temperature and 200x concentrations of treatment groups were prepared. 8-point conentration-reponse curves were made with the highest exposure at 100 uM, followed by half-log dilutions, all in 0.5% DMSO. Each test plate contained variouse controls, induction positive controls (1mM phenobarbital), cytotoxicity positive controls ([…] aflatoxin B1), vehicle controls (0.5% DMSO), and total lysis controls (0.5% DMSO). Cell morphology images were taken using an Essen IncuCyte FLR automated microscope, with six 96-well plates imaged in about 24 minutes. Images were captured and exported and JPEG files. Spent culture media was transfered to black-well plates for the LDH assay, and remaining media was sorted at -80 C for later use. Cells were treated with RLT buffer and frozen until shipped for gene expression analysis. Total RNA was isolated from the cell suspension in 75 uL of Buffer RLT (Qiagen, Germantown, MD 20874) by Quintiles/Expression Analysis (Durham, NC) using a custom isolation procedure. Total RNA from each plate well was transferred to a preamplification plate. Fluidigm's 96.96 Dynamic ArrayTM (Fluidigm, Amsterdam, the Netherlands) technology was used for gene expression analyses by quantitative reverse transcription polymerase chain reaction (qRT-PCR, performed by Quintiles/Expression Analysis, Durham, NC)89. Standard TaqManTM Assays (Applied Biosystems/ThermoFisher Scientific, Foster City, CA) were used to assess the expression of 93 genes selected based on their selectivity and sensitivity to important hepatic receptors known to be modulated by environmental chemicals; importance in human hepatocyte functionality; and hepatotoxicity. […]

Q: With `C[Si]1(C)O[Si](C)(C)O[Si](C)(C)O[Si](C)(C)O1` as the compound, how does the outcome read?
A: inactive

Q: `CCOC(=O)C(C)(C)Oc1ccc(Cl)cc1` was tested. Which outcome did it give?
A: inactive

Q: How did the outcome turn out when `Cc1c(C(=O)O)c(O)cc2c1C(=O)c1c(O)c([C@@H]3O[C@H](CO)[C@@H](O)[C@H](O)[C@H]3O)c(O)c(O)c1C2=O` was run?
A: inactive

Q: `C=CCc1ccc(O)c(OC)c1` was tested. Which outcome did it give?
A: inactive

Q: Which outcome does the source give for `CC1(C)NC(=O)NC1=O` here?
A: inactive

Q: With `CC(C)c1ccc(C(=O)N=C(N)N)cc1S(C)(=O)=O` as the compound, how does the outcome read?
A: inactive

Q: `Cc1nc(C)nc(N2C[C@@H](C)N(c3ccnc([C@@H](C)O)n3)[C@@H](C)C2)n1` was tested. Which outcome did it give?
A: inactive

Q: How did the outcome turn out when `CCCCCCCC=O` was run?
A: inactive

Q: Which outcome does the source give for `O=C(O)Cc1ccccc1Nc1c(Cl)cccc1Cl` here?
A: inactive

Q: Which outcome does the source give for `O=c1[nH]cc(F)c(=O)[nH]1` here?
A: inactive

Q: For `CNCc1cc(F)ccc1Oc1ccc(Cl)c(Cl)c1`, which outcome is on record?
A: inactive

Q: Which outcome does the source give for `Cc1nc(-c2ccc3c(c2)CCN(CCC2CCC(NC(=O)/C=C/c4ccc(F)cc4)CC2)CC3)no1` (stereo not given) here?
A: inactive

Q: For `CCCCCCC(=O)OCC`, which outcome is on record?
A: inactive

Q: Which outcome does the source give for `Cc1cccc([N+](=O)[O-])c1C` here?
A: inactive

Q: For `CC(C)(C)c1cc(O)c(C(C)(C)C)cc1O`, which outcome is on record?
A: inactive

Q: `O=[N+]([O-])C(CO)(CO)CO` was tested. Which outcome did it give?
A: inactive

Q: Which outcome does the source give for `Cc1cccc(Nc2cc(Cl)nc(SCC(=O)O)n2)c1C` here?
A: inactive

Q: Which outcome does the source give for `O=c1c(O)c(-c2ccc(O)c(O)c2)oc2cc(O)cc(O)c12` here?
A: inactive

Q: For `CN1CCCC1=O`, which outcome is on record?
A: inactive

Q: With `CCNc1cccc(C)c1` as the compound, how does the outcome read?
A: inactive

Q: With `O=C(N[C@@H](Cc1ccccc1)[C@@H](O)C(=O)N1C[C@@H](O)[C@@H](O)C1)c1cc2cc(Cl)ccc2[nH]1` as the compound, how does the outcome read?
A: inactive

Q: Which outcome does the source give for `CC1(C)CC(N=C=O)CC(C)(CN=C=O)C1` (stereo not given) here?
A: inactive

Q: Which AC50 does the source give for `COCCOCCOC` here?
A: 10.9 µM (active)

Q: With `COc1ccc(C)cc1N` as the compound, how does the outcome read?
A: inactive

Q: `COC(=O)c1ccc(O)cc1` was tested. Which outcome did it give?
A: inactive

Q: `Cc1cc(NC(=O)C(=O)O)cc(C)c1Oc1ccc(O)c2c1CCC2` was tested. Which outcome did it give?
A: inactive

Q: Which outcome does the source give for `Cc1ccc(Cl)cc1` here?
A: inactive

Q: For `CCCCCCCCCCCC(=O)OC`, which outcome is on record?
A: inactive

Q: Which outcome does the source give for `COc1cc(C=O)ccc1O` here?
A: inactive

Q: With `CCCCN(CCCC)CCCC` as the compound, how does the outcome read?
A: inactive

Q: Which outcome does the source give for `FC(F)(F)C(F)(F)C(F)(F)C(F)(F)C(F)(F)C(F)(F)CCI` here?
A: inactive

Q: How did the outcome turn out when `C[C@]12C=CC(=O)C=C1CC[C@@H]1[C@@H]2C(=O)C[C@@]2(C)[C@H]1CC[C@]2(O)C(=O)CO` was run?
A: inactive

Q: Which outcome does the source give for `NC(=O)Cn1c(=O)cc(CCN2CCN(c3nccc4sccc34)CC2)c2ccc(F)cc21` here?
A: inactive

Q: Which outcome does the source give for `C1CCC(SSC2CCCCC2)CC1` here?
A: inactive

Q: For `CC(=O)Oc1ccccc1C(=O)O`, which outcome is on record?
A: inactive

Q: For `Cc1ccc(C)c(C)c1`, which outcome is on record?
A: inactive

Q: Which outcome does the source give for `C=CCOC(=O)c1ccccc1C(=O)OCC=C` here?
A: inactive

Q: How did the outcome turn out when `CNC(=O)[C@H]1O[C@@H](n2cnc3c(NCc4cc(Cl)ccc4OCc4cc(C)no4)ncnc32)[C@H](O)[C@@H]1N` was run?
A: inactive

Q: How did the outcome turn out when `COc1ccc2c(c1)c(CC(=O)O)c(C)n2C(=O)c1ccc(Cl)cc1` was run?
A: inactive

Q: For `COc1cc(-c2nc(NC(=O)c3cc4cc(C)cc(C)c4n3CC(=O)O)sc2CCC2CCCCC2)c(OC)cc1Cl`, which AC50 is on record?
A: 13.4 µM (active)
